Screening results as filed in PubChem BioAssay.
Cruzain inh Det – cruzain (T. cruzi) inhibition with detergent; AID 1478; purified cruzain, Z-FR-AMC fluorescence, 0.01% Triton; Potency, µM, without a hit: max response, negative = inhibition, hits mostly inhibitors; actives 0.43% (n = 200,000);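 further: plate controls were neutral wells for no effect and buffer without enzyme for full effect; nearly all actives have a fitted effect of over 40% in size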
Target sequence (P25779 123-467 limits assumed): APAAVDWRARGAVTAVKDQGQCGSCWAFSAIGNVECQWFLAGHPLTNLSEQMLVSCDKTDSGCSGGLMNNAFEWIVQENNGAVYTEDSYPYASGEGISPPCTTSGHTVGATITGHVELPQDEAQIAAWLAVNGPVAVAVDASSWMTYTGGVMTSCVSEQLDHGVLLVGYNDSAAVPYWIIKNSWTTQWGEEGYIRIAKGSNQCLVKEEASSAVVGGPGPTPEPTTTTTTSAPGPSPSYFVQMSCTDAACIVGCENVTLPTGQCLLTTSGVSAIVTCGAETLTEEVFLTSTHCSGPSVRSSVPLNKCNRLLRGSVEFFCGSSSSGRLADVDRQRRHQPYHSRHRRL
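Purified cruzain (1.5 nM final) was preincubated with compounds for 15 min at room temperature in 100 mM sodium acetate pH 5.5, 5 mM DTT, 0.01% Triton X-100. Reaction started with 2 uM Z-FR-AMC; AMC fluorescence change over 60 s gave activity.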
Cruzain noTriton – blocks cruzain activity in detergent-free assay. purified cruzain, Z-FR-AMC fluorescence, no detergent. Potency, µM, inactives show max response, negative = inhibition, hits mostly inhibitors. P25779. actives 2.3% (n = 200,000);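 further: plate controls were enzyme without inhibitor for no effect and buffer without enzyme for full effect; nearly all actives have a fitted effect of over 40% in size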
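Purified cruzain at 1.5 nM, pre-incubated 15 min with compound at room temperature in 100 mM sodium acetate pH 5.5, 5 mM DTT, 0.00005% Triton X-100. Reaction started with 2 uM Z-FR-AMC; AMC fluorescence increase over 60 s gives rate.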
* marks the source's active call; other numbers are inactive results. The list is not random: actives were taken first. Their share in the collection is about 2.4%. The call rests on the fitted dose curve; in most records, active means well fitted curve in the direction sought with a large enough effect; inconclusive means small, poorly fitted or top-dose-only effect, or another doubt; inactive means no such curve, though single readings can be large; an effect the other way counts as inactive or inconclusive. Potency means the concentration at half of the fitted maximal effect.

For O=C(c1ccccc1)c1nn(-c2cccc(Cl)c2)c2nc(-c3ccccc3)cc(=O)n12 the results were Cruzain inh Det 4% and Cruzain noTriton 25µM*.
Screening COc1ccc(-c2cn3cccnc3n2)cc1NC(=O)COc1ccccc1 returned Cruzain inh Det -5% and Cruzain noTriton inconclusive.
`Cc1nc(S/C(=C/c2ccc(-c3ccc(Cl)cc3)o2)C(=O)O)n[nH]1` gave Cruzain inh Det -2% and Cruzain noTriton 13µM*.
For Cc1ccc(-n2nc(C)c(C3C(C#N)=C(N)Oc4c3c(=O)oc3ccccc43)c2Cl)cc1 (configuration not stated) the results were Cruzain inh Det 0% and Cruzain noTriton 20µM*.
Screening Cc1ccc2c(c1)-c1c(ssc1=S)C(C)(C)N2C(=O)CSC1=NCCS1 returned Cruzain inh Det -3% and Cruzain noTriton inconclusive.
O=C(CSc1ncc2c(n1)-c1ccccc1N(Cc1ccc(F)cc1)S2(=O)=O)c1ccc(Cl)cc1 was read as Cruzain inh Det 1% and Cruzain noTriton 25µM*.
CCN(CC)CC[n+]1ccc2c(C)c3[nH]c4ccc(O)cc4c3c(C)c2c1 was read as Cruzain inh Det 5% and Cruzain noTriton 4%.
COc1cc(NC(=O)c2ccc(Cl)cc2Cl)ccc1-c1cc2ccccc2oc1=O was read as Cruzain inh Det 1% and Cruzain noTriton 20µM*.
Cc1ccc(CNC(=O)c2sc3nc(-c4ccc(F)cc4)ccc3c2N)cc1 was read as Cruzain inh Det -3% and Cruzain noTriton -27%.
For CCCCCCCCCCCCCCCCCC(=O)NCC(COP(=O)([O-])OCC[N+](C)(C)C)OCC (configuration not stated) the results were Cruzain inh Det -7% and Cruzain noTriton inconclusive.
For CCc1ccc(/C=C2\SC(=S)N(CCCC(=O)Nc3ccccn3)C2=O)cc1 the results were Cruzain inh Det 0% and Cruzain noTriton -25%.
Screening CCOC(=O)c1[nH]c(C)c(CCC(=O)N2CCN(c3cc(C)ccc3C)CC2)c1C returned Cruzain inh Det -6% and Cruzain noTriton inconclusive.
Screening Cc1ccc(N(Cc2cccs2)C(=O)c2ccco2)cc1 returned Cruzain inh Det -4% and Cruzain noTriton 5%.
N#Cc1ccc(-n2c(-c3ccccc3)nnc2-c2ccccc2)cc1C#N was read as Cruzain inh Det -11% and Cruzain noTriton 20µM*.
`Cc1cccc(CCNc2nc3ccccc3n3nnnc23)c1` gave Cruzain inh Det 4% and Cruzain noTriton -12%.
For Cn1c(=O)c(-c2ccccc2)nn2c3ccccc3nc12 the results were Cruzain inh Det 2% and Cruzain noTriton -19%.
COc1ccccc1C(=O)Nc1sc2c(c1C(=O)NCc1ccco1)CCCC2 was read as Cruzain inh Det -24% and Cruzain noTriton 7.9µM*.
N#CNC(=Nc1ccc(F)cc1)SCc1ccccc1 was read as Cruzain inh Det 2% and Cruzain noTriton 25µM*.
`Cc1cccc(Nc2nc(N)c([N+](=O)[O-])c(N3CCC(C)CC3)n2)c1` gave Cruzain inh Det -8% and Cruzain noTriton 3%.
`CC(C)N(C(=O)CSc1nn2c(=O)c(C(C)(C)C)nnc2s1)c1ccccc1` gave Cruzain inh Det -6% and Cruzain noTriton 19%.
Screening CCOC(=O)c1cc(-c2ccccc2)n(CC(=O)Nc2cccc(OC)c2)c1C returned Cruzain inh Det -2% and Cruzain noTriton 15%.
Screening Cn1c(=O)nc2n(Cc3ccccc3)c3ccccc3cc-2c1=O returned Cruzain inh Det inconclusive and Cruzain noTriton -9%.
`COc1ccc(NC(=O)CN2C(=O)C(C)(C)c3cc(S(=O)(=O)N4CCCCC4)ccc32)cc1Cl` gave Cruzain inh Det -3% and Cruzain noTriton 9%.
Cc1cccn2c(=O)c3cc(C(=O)NC(C)C)c(=N)n(Cc4ccncc4)c3nc12 was read as Cruzain inh Det 32µM* and Cruzain noTriton inconclusive.
Screening CN(C1CCCCC1)S(=O)(=O)c1ccc(F)c(C(=O)Nc2ccc(C(F)(F)F)cc2)c1 returned Cruzain inh Det 0% and Cruzain noTriton -11%.
Screening CCSc1nnc(NC(=O)c2ccccc2)s1 returned Cruzain inh Det -2% and Cruzain noTriton 5%.
`CCOC(=O)Cn1nc(-c2ccccc2)nc1-c1ccccc1` gave Cruzain inh Det -3% and Cruzain noTriton 4%.
`CN(C)c1ccc(NC(=O)/C=C/c2ccccc2Cl)cc1` gave Cruzain inh Det -4% and Cruzain noTriton -15%.
`Cc1nc2cccnc2n1-c1cccc(C(=O)NCc2cccc(Cl)c2)c1` gave Cruzain inh Det -14% and Cruzain noTriton -3%.
For Cc1ccc2[nH]c(=O)c(CN(Cc3ccc4c(c3)OCO4)Cc3nnnn3Cc3ccco3)cc2c1 the results were Cruzain inh Det -3% and Cruzain noTriton -8%.
For COc1cccc(Cn2c(=O)c(C)nc3cnc(Nc4ccccc4)nc32)c1 the results were Cruzain inh Det 3% and Cruzain noTriton inconclusive.
`O=c1c2ccccc2nc(SCc2cc([N+](=O)[O-])cc3c2OCOC3)n1-c1ccccc1` gave Cruzain inh Det -2% and Cruzain noTriton 13µM*.
`COc1ccc(OC)c(Nc2nc(-c3cccs3)cs2)c1` gave Cruzain inh Det -3% and Cruzain noTriton inconclusive.
Screening O=C1O/C(=C\c2ccccc2)c2ccccc21 returned Cruzain inh Det -10% and Cruzain noTriton -13%.
For Cc1ccc(S(=O)(=O)c2cc3c(=O)n4ccccc4nc3n(CC3CCCO3)c2=N)cc1C (configuration not stated) the results were Cruzain inh Det 32µM* and Cruzain noTriton -28%.
Screening Cc1nc(SCC(=O)Nc2ccccc2C(F)(F)F)c(C#N)c(C)c1CC(=O)c1ccc(Br)cc1 returned Cruzain inh Det -1% and Cruzain noTriton -12%.
Screening Cc1ccc(Cl)cc1NS(=O)(=O)c1ccc2oc(=O)c3ncn(C)c3c2c1 returned Cruzain inh Det -6% and Cruzain noTriton 20%.
Cc1ccc(S(=O)(=O)NC(=O)c2ccc(-c3ccc(C)c4ccccc34)o2)cc1 was read as Cruzain inh Det 25µM* and Cruzain noTriton 8%.
Screening Cc1cc(C)cc(NC(=O)c2cc(CN3CCCC3)on2)c1 returned Cruzain inh Det -1% and Cruzain noTriton -9%.
`CCOCCCn1c(=N)c(C(=O)NCC2CCCO2)cc2c(=O)n3cc(C)ccc3nc21` (configuration not stated) gave Cruzain inh Det 1% and Cruzain noTriton inconclusive.
`CC(C(=O)Nc1cc([N+](=O)[O-])ccc1Cl)N1CCN(c2ccccc2)CC1` (configuration not stated) gave Cruzain inh Det -2% and Cruzain noTriton 1%.
Nc1c(-c2nc(-c3ccc(F)cc3)cs2)c2ccccn2c1C(=O)c1ccc2c(c1)OCO2 was read as Cruzain inh Det 1% and Cruzain noTriton -29%.
Screening CCC1CCc2nc3sc(C(=O)Nc4cccc(F)c4)c(N)c3cc2C1 (configuration not stated) returned Cruzain inh Det -5% and Cruzain noTriton 5µM*.
`CCOC(=O)C1=C(Cc2ccc(Cl)cc2)C(=O)c2ccccc2C1=O` gave Cruzain inh Det -7% and Cruzain noTriton 16µM*.
Oc1ccc2c(c1-c1c(O)c(Br)cc3c1CCCC3)CCCC2 was read as Cruzain inh Det 0% and Cruzain noTriton 3%.
For Cc1ccc(NC(=O)CN2C(=O)C(c3ccc(C)cc3)=NC23CCCCCC3)cc1 the results were Cruzain inh Det -8% and Cruzain noTriton inconclusive.
